From PubChem BioAssay AID463173 (ICCB-Longwood Screening Facility, Harvard Medical School, 2010)
Hit rate of the full screen: of about 52,000 compounds, about 4,300 (8.3%) were called active. The list comes from a sample in which actives are over-represented; it also holds similar structures and randomly drawn compounds. Values without a mark were called inactive. No stated cut-off is given here; in the data, active means survival mostly below about 52% (no sharp cut-off); inactive means mostly above about 56%.

Tested on: DeltatarO mutant
Assay: S. aureus survival, RN4220 and DeltatarO strains – OD600, teichoic acid synthesis inhibitors, primary screen (AID 463173)
Conditions: S. aureus RN4220 wild type/DeltatarO growth, OD600, 18 h, stronger effect = lower value, screened at 18.75 µg/mL (by protocol)

Compound | survival
Cc1ccccc1Cn1c(-c2cccs2)nc2ccccc21 | 19% (active)
O=C(CSc1cn(CCNC(=O)c2ccccc2F)c2ccccc12)Nc1ccccc1F | 80%
Cc1ccc2oc(-c3cccc(NC(=O)c4cccc5c(Cl)cccc45)c3)nc2c1 | 51% (active)
CCc1ccccc1NC(=O)C1(S(=O)(=O)c2ccc(Cl)cc2)CC1 | 90% (active)
COc1ccc(CCNC(=O)c2cc(C)nc3c2c(C)nn3-c2ccccc2)cc1OC | 92%
CN1C(=O)SC(Nc2ccccc2)C1=O (stereo unspecified) | 65%
Cc1ccc(NC(=O)CSc2nc3c(sc4ccccc43)c(=O)n2CCCC(=O)NC2CCCC2)cc1C | 87%
CCOc1ccc(-n2cc(-c3ccccc3)c3c(N4CCC(C)CC4)ncnc32)cc1 | 90%
COc1ccc(-c2cn3nc(SCC(=O)Nc4ccc(C)c(Cl)c4)ccc3n2)cc1 | 94%
CC(C)(C)c1ccc(C(=O)Nc2cc(-c3nc4ccccc4o3)ccc2Cl)cc1 | 13% (active)
Cc1ccc(-n2ncc(C(=O)NCCCN3CCN(c4cccc(Cl)c4)CC3)c2-n2cccc2)cc1 | 75%
COC(=O)c1ccc(NC(=O)CCc2c(C)nn(-c3ccc(N4CCOCC4)nn3)c2C)cc1 | 78%
CCOC(=O)c1ccc(NC(=O)CSc2nc3cc4ccccc4cc3[nH]2)cc1 | 65%
CCOc1ccccc1N(CC)C(=O)c1cc2c(=O)[nH]c3ccc(C)cc3c2s1 | 74%
CCCN(CCC)CC(O)Cn1cc(/C=C/C(=O)c2ccc(C)cc2)c2ccccc21 (stereo unspecified) | -2% (active)
CCCOc1ccc(C2C(=O)N(C3CCCCCC3)CC(=O)N2CCC)cc1OC (stereo unspecified) | -4% (active)
COc1ccc2c(c1)c1c(c(=O)n(-c3ccccc3)c(=O)n1CC(=O)NCc1ccc(C)cc1)n2C | 83%
O=C(CNS(=O)(=O)c1ccc(Cl)cc1)NC1CCCC1 | 67% (active)
CCOC(=O)N1CCN(Cc2nc3cc(NC(=O)c4ccccc4Cl)ccc3n2C(C)C)CC1 | 70%
O=C(Nc1ccccc1)c1ccc(F)cc1 | 76%
Cc1ccc(C)c(N2CCN(C(=O)c3ccc4c(c3)N(Cc3ccc(F)cc3)C(=O)c3ccccc3S4=O)CC2)c1 (stereo unspecified) | 101%
CN(C)CCN(Cc1ccco1)C(=O)c1cc2c(s1)-c1ccccc1OC2 | 69%
Cc1ccc(C(=O)Nc2nnc(S(=O)(=O)N3CCOCC3)s2)cc1 | 68%

Compound | survival
COc1ccc(-c2c3c(=O)n(C)c(=O)n(C)c3c3n2-c2ccccc2NC3c2ccc(OC)cc2)cc1 (stereo unspecified) | 74%
CSc1nc(Nc2ccc(C)cc2C)cc(-c2ccccc2)n1 | 51%
Cc1cccc(C(=O)Nc2ccccc2OCc2cc(=O)n3cc(C)ccc3n2)c1 | 60%
Cc1ccc(Cl)cc1-n1ncc2c(N3CCC(C)CC3)ncnc21 | 128%
O=C(c1ccc2c(c1)CCN2S(=O)(=O)c1ccc(Cl)cc1)N1CCN(c2ccccc2)CC1 | 58%
Cc1ccc(C)c(NC(=O)CN2CCN(C3CCCCC3)C(=O)C2=O)c1 | 94%
CC1(C)CC2(CC(C)(C)NC(=O)N2)NC(=O)N1 | 89%
O=C(Cn1c(=O)n(CCc2ccccc2)c(=O)c2c3c(sc21)CCCC3)Nc1ccc(F)c(F)c1 | 84%
CCOc1ccc(CCNC(=O)c2cn(C)c3ccc(S(=O)(=O)N4CCOCC4)cc3c2=O)cc1OCC | 56% (active)
O=C(COCc1cc(-c2cccs2)on1)Nc1cccc(Cl)c1Cl | 75%
CCc1ccc(N(CC)C(=O)c2ccc3c(=O)n4c(nc3c2)CCCCC4)cc1 | 86%
COc1ccc2oc(=O)cc(CN3CCN(C(=O)c4ccccc4F)CC3)c2c1 | 36% (active)
CCS(=O)(=O)N1CCN(S(=O)(=O)c2ccc(Cl)cc2)CC1 | 88%
CCOC(=O)c1cnc(N2CCN(c3ccc(C)cc3C)CC2)c2ccccc12 | 87%
COc1ccc(NC(=O)Cn2nc(C)c3nn(-c4ccc(Cl)cc4)c(C)c3c2=O)cc1 | 85%
CCN1C(=O)C2(c3ccccc31)c1c(oc3ccccc3c1=O)C(=O)N2CCOC (stereo unspecified) | 67%
Cc1cc(C)cc(NC(=O)C(=O)NCC(c2cccnc2)N2CCN(c3ccccc3)CC2)c1 (stereo unspecified) | 56%
Cc1ccc(NC(=O)/C=C/c2ccccc2Cl)cc1Cl | 67%
O=C(Nc1ccc(Cl)c(Cl)c1)c1cc(S(=O)(=O)N2CCN(c3cccc(Cl)c3)CC2)ccc1F | 68%
Cc1ccc2nc(CSc3nnc(NC(=O)c4ccc(C(C)(C)C)cc4)s3)cc(=O)n2c1 | 81%
COc1ccc(-n2nc3ccc(NC(=O)c4cc5ccccc5o4)cc3n2)cc1Cl | 159%
COc1ccc(NC(=O)C2CCC(CNS(=O)(=O)c3ccc4c(c3)C(C)(C)C(=O)N4C)CC2)cc1 (stereo unspecified) | 54%
Cc1cc(OC(C)C(=O)N(Cc2ccco2)Cc2ccco2)cc(C)c1Cl (stereo unspecified) | 35% (active)

Compound | survival
COc1ccccc1CNc1ccc(-c2nc(-c3cccnc3)no2)cc1[N+](=O)[O-] | 78%
CCC(=O)N1CCc2cc(CNS(=O)(=O)c3ccc(Cl)s3)ccc21 | 93%
CCOc1cc(-c2ccc(OC(=O)c3ccccc3)c(OC)c2)cc(=O)c2c(C)oc(C)c12 | 89%
CCN(CC)CCn1c(=N)n(CCOc2ccccc2Cl)c2ccccc21 | 59%
COC(=O)CN1C(=O)CSc2ccc(S(=O)(=O)Nc3ccccc3)cc21 | 91%
COc1ccc(-n2c(=O)c3c4c(sc3n(Cc3ccccc3C)c2=O)CCCC4)c(OC)c1 | 64%
O=C(CS(=O)(=O)c1nc(-c2ccc(Cl)cc2)cn1-c1ccccc1)Nc1ccc(F)cc1F | 50% (active)
CCOc1ccc(NS(=O)(=O)c2ccc3[nH]cc(C(=O)NCc4ccccc4)c(=O)c3c2)cc1 | 79%
CCCN1CCN(CCCNC(=O)c2cc3c(=O)[nH]c4ccccc4c3s2)CC1 | 79%
Clc1cccc(CNCCCSc2nnnn2-c2ccccc2)c1 | 68%
Cc1ccc(-c2nc3ccccn3c2Nc2ccc3c(c2)OCCO3)o1 | 45%
Fc1cccc(Cl)c1Cn1c(-c2cccs2)nc2ccccc21 | 21% (active)
Cc1ccc(-c2csc(/C(C#N)=C/c3ccccc3Cl)n2)cc1 | 21% (active)
COc1ccc2nc(SCC(O)c3cccc(Br)c3)[nH]c2c1 (stereo unspecified) | 76%
CCOc1cc(C(=O)OCc2cc(=O)n3c(C)csc3n2)cc(OCC)c1OCC | -1% (active)
CCc1cccc(NC(=O)c2cc3c(s2)-c2ccccc2OC3)c1 | 83%
Cc1ccccc1CNC(=O)c1oc2c(c1C)-c1nn(Cc3ccc(Cl)cc3)cc1CC2 | 73%
CCOc1ccc(N2CC(NC(=O)Cc3cccs3)CC2=O)cc1 (stereo unspecified) | 73%
Cc1ccc(-n2c(SCC(=O)O)nc3sc4c(c3c2=O)CCCC4)cc1 | 90%
CCOc1ccc(N(C)C(=O)c2oc(=O)c3ccccc3c2-c2ccccc2)cc1 | 55%
CS(=O)(=O)NCc1ccc2c(c1)OCO2 | 92%
COc1ccc(-n2cc(C(=O)NCc3cccc(OC)c3)c3ccccc3c2=O)cc1 | 110%
COCCn1c(C)cc(O)c(C(c2ccc(F)cc2)N2CCN(c3ccccc3)CC2)c1=O (stereo unspecified) | 47% (active)

Compound | survival
COc1ccc(-c2noc(CSc3nc4ccccc4[nH]3)n2)cc1OC | 62%
CCOc1ccccc1NC(=O)Cn1ccn(-c2ccccc2)c(=O)c1=O | 49%
CCOc1ccccc1N1CC(c2nc3ccccc3n2CCOc2ccccc2OC)CC1=O (stereo unspecified) | 95%
CCC(C(=O)NCc1ccccc1OC)n1nc(C)n2c(cc3sccc32)c1=O (stereo unspecified) | 82%
Cc1cc(Cl)ccc1NC(=O)C(=O)NCc1ccco1 | 135%
COc1ccc(C2CC(c3c(O)n(C4CCCCC4)c(=O)[nH]c3=O)=Nc3ccccc3S2)cc1 (stereo unspecified) | 48%
COc1ccc(OC)c(NC(=O)/C=C/c2ccc(C)o2)c1 | 40% (active)
Cc1cc(C)c(NC(=O)CSc2nccn2Cc2ccco2)c(C)c1 | 76%
Cc1sc2ncn(CC(=O)N3CCN(c4ccccc4)CC3)c(=O)c2c1S(=O)(=O)N1CCN(c2ncccn2)CC1 | 126%
Cc1cccc(C(=O)Nc2nc3c(s2)CCCC3)c1 | 67%
C=CCNC1CCS(=O)(=O)C1 (stereo unspecified) | 98%
[O-][n+]1onc2c1CCC1N(O)C(c3ccccc3)CC21O (stereo unspecified) | 80%
O=C(NC1CCCC1)c1ccc2c(=O)n(Cc3ccccc3)c(SCc3cccc([N+](=O)[O-])c3)nc2c1 | 106%
CCCCOC(=O)c1cccc(NC(=O)/C=C/c2ccccc2Cl)c1 | 14% (active)
CCc1ccc(S(=O)(=O)NCCc2csc3nc(-c4ccccc4)nn23)s1 | 109%
Cc1nc2ccccc2n1CCc1nc2c3ccccc3nc(SCC(=O)Nc3ccc(Br)cc3F)n2n1 | 98%
Cc1ccccc1C(=O)Nc1sc2c(c1C(=O)N1CCC(C)CC1)CCC(C)C2 (stereo unspecified) | -3% (active)
O=C(CN1C(=O)COc2ccc(Cl)cc21)Nc1ccc(F)cc1 | 67%
CCCCCC[N+]1(CCO)CCOCC1 | 81%
COc1ccc(C(=O)O)cc1Nc1nc2ccc(C)cc2n2cnnc12 | 117%
COCCCNc1c2c(nc3ccccc13)CCC2 | 125%
O=C(CN1C(=O)COc2ccc(S(=O)(=O)N3CCOCC3)cc21)N1CCN(c2ccc(Cl)cc2)CC1 | 92%
